From PubChem BioAssay
Calls of active or inactive are those of the source. Unless noted, how the calls were made is not given here.

Columns and labels:
[1] = tested on: Wnt5a (protein binding on small-molecule microarray); test: Wnt5a binders on small-molecule microarray, primary screen, biophysical, 635/667 nm fluorescence (AID 1142); conditions: 635 nm fluorescence, higher = more signal;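 further: fluorescence read at 667 nm with signal to noise per printed feature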
[2] = cell viability in Huh7 cells, primary screen, cytotoxicity control for HCV replication inhibitor project, CellTiter-Glo luminescence, basal, 48 h (AID 1143); conditions: Huh7 HCV replicon, higher = more signal, called active from +8 up or from −8 down;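 further: Huh7 hepatoma cells carrying a hepatitis C replication reporter with no stimulus; test concentration not given here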
[3] = P. aeruginosa biofilm formation inhibitors, primary screen, PAO1 strain, BacTiter-Glo luminescence, LB-PBS (AID 1144); conditions: 12 h, higher = more signal
[4] = CREB reporter modulators without forskolin, primary screen, cell-based, PC12, CRE-LacZ reporter, unstimulated (AID 1145); conditions: no forskolin, luminescence, 4.5 h, higher = more signal, called active from +8 up or from −8 down
[5] = CREB reporter modulators under forskolin, primary screen, cell-based, PC12, CRE-LacZ reporter, forskolin-stimulated (AID 1146); conditions: luminescence, 4.5 h, higher = more signal, called active from +8 up or from −8 down;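 further: PC12 cells with 6xCRE LacZ reporter stimulated by forskolin 10 µM; beta-galactosidase reporter signal reflecting CREB driven transcription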
[6] = target: Streptavidin (Streptomyces avidinii) (UniProt P22629); test: streptavidin binders on small-molecule microarray, primary screen, artefact control for SMM compound annotation, biophysical, 635/667 nm fluorescence (AID 1147); conditions: streptavidin binding, higher = more signal;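 further: signal reflects streptavidin binding to arrayed compounds as a control protein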
[7] = small-molecule binders of probe aInhba, primary screen, biochemical, small-molecule microarray, 635/667 nm fluorescence (AID 1148); conditions: higher = more signal;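 further: score merges 667nm spot fluorescence with signal-to-noise for antibody binding to printed compounds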
Torsin-1A (Homo sapiens) [8] = target: Torsin-1A (Homo sapiens) (UniProt O14656); test: torsin A binders from cell lysate, primary screen, small-molecule microarray, wild-type, 635/667 nm (AID 1149); conditions: COS7 hTOR1A-WT lysate, 635 nm fluorescence, higher = more signal
Torsin-1A (Homo sapiens) [9] = target: Torsin-1A (Homo sapiens) (UniProt O14656); test: small-molecule binders of mutant TOR1A in lysate, primary screen, cell lysate, small-molecule microarray, COS7 lysate, 635/667 nm fluorescence (AID 1150); conditions: COS7 hTOR1A mutant lysate, 635 nm fluorescence, higher = more signal;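 further: score pools 667 nm emission and signal to noise measuring lysate protein binding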
[10] = tested on: Sonic hedgehog protein (Shh); test: small-molecule binders of Shh protein, primary screen, biochemical, small-molecule microarray, 635/667 nm fluorescence (AID 1151); conditions: small-molecule microarray binding, 635 nm fluorescence; higher = more signal;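 further: Shh protein binding to compounds spotted on small-molecule microarray slides; score combines spot fluorescence intensity with signal-to-noise across triplicate slides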
[11] = E. coli DRC41 culture turbidity changes, primary screen, E. coli filamentation inducer project, strain DRC41, OD650, 48 h (AID 1152);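 further: E. coli MC1000 strain DRC41 lacking acrAB efflux pump and sulA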; conditions: E. coli DRC41 (acrAB sulA), higher = more signal, called active from +8 up or from −8 down
[12] = small-molecule binders of probe aLefty1, primary screen, biochemical, small-molecule microarray, 635/667 nm fluorescence (AID 1153); conditions: higher = more signal;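 further: score merges spot fluorescence with signal-to-noise ratio from the scanned slide images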
[13] = PSAC antagonists in infected red cells, primary screen, cell-based, P. falciparum Indochina, OD700, 1 h (AID 1154); conditions: P. falciparum Indochina infected RBC osmotic lysis, higher = more signal, called active from +8 up or from −8 down
[14] = PSAC antagonists in infected red cells, primary screen, cell-based, P. falciparum Indochina, OD700, 2 h (AID 1155);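 further: lysis reports solute entry through the parasite surface anion channel PSAC; channel blockers reduce lysis of infected cells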; conditions: P. falciparum Indochina infected erythrocytes, osmotic lysis OD700; higher = more signal, called active from +8 up or from −8 down
[15] = osmotic lysis modulators in infected erythrocytes, primary screen, PSAC antagonist project, cell-based, P. falciparum Indochina, OD700, 3 h (AID 1156); conditions: higher = more signal, called active from +8 up or from −8 down
[16] = PSAC antagonists in infected red cells, primary screen, cell-based, P. falciparum Indochina, OD700, 18 h (AID 1157); conditions: P. falciparum Indochina infected erythrocytes, osmotic lysis OD700, 18 h; higher = more signal, called active from +8 up or from −8 down
[17] = modulators of S6 phosphorylation in cells, primary screen, cell-based, A549, cytoblot, luminescence, serum-stimulated (AID 1158); conditions: A549 phospho-S6 cytoblot, 5 h, higher = more signal;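 further: serum-stimulated A549 lung adenocarcinoma cells; signal is phosphorylated S6 detected by cytoblot immunostaining with HRP secondary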
[18] = target: NADPH oxidase 2 (Homo sapiens) (UniProt P04839); test: NOX2-dependent H2O2 signal modulators, primary screen, NOX inhibitor project, cell-based, HEK293-NOX2, PMA-stimulated, Amplex Red fluorescence (AID 1159); conditions: 45 min, higher = more signal, called active from +8 up or from −8 down; further: test concentration not given here
[19] = target: NADPH oxidase 4 (Homo sapiens) (UniProt Q9NPH5); test: NOX4-dependent H2O2 signal modulators, primary screen, NOX inhibitor project, cell-based, HEK293-NOX4, tetracycline-induced, Amplex Red fluorescence (AID 1160); conditions: 45 min, higher = more signal, called active from +8 up or from −8 down
[20] = target: NADPH oxidase 5 (Homo sapiens) (UniProt Q96PH1); test: NOX5-dependent H2O2 signal modulators, primary screen, NOX inhibitor project, cell-based, HEK293-NOX5, Amplex Red fluorescence (AID 1161); conditions: HEK293-NOX5, ionomycin, 45 min, higher = more signal
Sequence of NADPH oxidase 5 (Homo sapiens) (Q96PH1 whole entry, looked up): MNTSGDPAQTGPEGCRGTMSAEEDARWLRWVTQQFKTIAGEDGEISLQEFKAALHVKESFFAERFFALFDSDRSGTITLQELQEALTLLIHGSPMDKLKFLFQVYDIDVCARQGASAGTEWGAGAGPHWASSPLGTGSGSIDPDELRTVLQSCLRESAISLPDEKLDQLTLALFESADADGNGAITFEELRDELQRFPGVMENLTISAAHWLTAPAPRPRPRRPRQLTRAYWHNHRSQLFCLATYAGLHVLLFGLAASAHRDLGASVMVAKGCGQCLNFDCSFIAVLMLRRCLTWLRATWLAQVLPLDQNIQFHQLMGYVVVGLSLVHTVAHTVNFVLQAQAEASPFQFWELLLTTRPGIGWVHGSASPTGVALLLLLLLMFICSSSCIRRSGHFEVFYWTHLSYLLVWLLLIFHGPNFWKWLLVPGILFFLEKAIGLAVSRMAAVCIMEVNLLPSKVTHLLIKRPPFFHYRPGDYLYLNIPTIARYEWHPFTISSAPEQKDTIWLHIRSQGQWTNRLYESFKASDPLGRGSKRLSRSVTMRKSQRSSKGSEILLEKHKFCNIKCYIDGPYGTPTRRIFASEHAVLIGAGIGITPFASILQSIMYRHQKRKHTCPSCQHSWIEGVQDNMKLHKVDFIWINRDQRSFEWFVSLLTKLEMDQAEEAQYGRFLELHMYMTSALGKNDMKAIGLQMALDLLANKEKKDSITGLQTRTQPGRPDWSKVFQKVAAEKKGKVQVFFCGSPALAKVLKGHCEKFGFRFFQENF

Sequence of NADPH oxidase 4 (Homo sapiens) (Q9NPH5 whole entry, looked up): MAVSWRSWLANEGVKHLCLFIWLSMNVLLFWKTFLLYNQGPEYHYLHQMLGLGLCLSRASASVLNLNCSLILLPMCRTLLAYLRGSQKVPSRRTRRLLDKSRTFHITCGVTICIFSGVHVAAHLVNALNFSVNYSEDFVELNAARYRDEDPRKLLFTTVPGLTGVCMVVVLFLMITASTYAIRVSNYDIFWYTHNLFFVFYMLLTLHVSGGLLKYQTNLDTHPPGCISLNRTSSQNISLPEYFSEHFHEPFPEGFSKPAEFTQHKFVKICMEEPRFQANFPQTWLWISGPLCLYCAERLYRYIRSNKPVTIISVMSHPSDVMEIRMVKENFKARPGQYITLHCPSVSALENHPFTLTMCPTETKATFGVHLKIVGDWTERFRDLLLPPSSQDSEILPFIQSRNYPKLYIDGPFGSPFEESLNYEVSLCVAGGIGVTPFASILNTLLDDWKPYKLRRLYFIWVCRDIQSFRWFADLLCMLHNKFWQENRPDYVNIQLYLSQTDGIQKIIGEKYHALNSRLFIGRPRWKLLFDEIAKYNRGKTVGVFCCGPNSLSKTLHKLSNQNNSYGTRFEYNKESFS
Sequence of Streptavidin (Streptomyces avidinii) (P22629 whole entry, looked up): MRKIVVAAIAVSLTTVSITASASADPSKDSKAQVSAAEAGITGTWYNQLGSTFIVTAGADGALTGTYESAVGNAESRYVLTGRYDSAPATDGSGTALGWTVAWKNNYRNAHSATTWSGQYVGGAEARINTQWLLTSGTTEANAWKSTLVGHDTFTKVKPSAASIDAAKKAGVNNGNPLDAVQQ
Sequence of Torsin-1A (Homo sapiens) (O14656 whole entry, looked up): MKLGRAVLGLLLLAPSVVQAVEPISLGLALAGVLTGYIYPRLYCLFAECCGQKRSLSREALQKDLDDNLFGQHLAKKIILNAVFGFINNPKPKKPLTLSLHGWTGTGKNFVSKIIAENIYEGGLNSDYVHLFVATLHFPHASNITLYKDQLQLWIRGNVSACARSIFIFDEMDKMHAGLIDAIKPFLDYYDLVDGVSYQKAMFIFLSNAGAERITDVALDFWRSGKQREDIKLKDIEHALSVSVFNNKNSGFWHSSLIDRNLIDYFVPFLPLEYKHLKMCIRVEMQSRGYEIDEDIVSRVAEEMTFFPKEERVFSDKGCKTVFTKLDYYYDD
Sequence of NADPH oxidase 2 (Homo sapiens) (P04839 whole entry, looked up): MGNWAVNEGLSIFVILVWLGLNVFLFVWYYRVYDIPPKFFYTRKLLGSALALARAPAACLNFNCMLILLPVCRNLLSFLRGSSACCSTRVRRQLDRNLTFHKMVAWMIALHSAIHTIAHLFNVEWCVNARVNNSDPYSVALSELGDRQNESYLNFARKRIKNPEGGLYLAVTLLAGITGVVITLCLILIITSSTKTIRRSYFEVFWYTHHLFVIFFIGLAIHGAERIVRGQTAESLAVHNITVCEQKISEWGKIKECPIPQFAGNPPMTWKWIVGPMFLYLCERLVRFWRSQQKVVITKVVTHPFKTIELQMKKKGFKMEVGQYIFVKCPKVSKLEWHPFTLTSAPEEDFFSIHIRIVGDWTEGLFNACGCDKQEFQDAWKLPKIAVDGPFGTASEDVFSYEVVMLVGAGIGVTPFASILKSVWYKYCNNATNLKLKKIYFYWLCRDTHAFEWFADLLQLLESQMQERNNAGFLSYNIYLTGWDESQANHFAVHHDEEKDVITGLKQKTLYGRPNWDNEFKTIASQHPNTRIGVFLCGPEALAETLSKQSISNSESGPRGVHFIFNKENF

Compound: CCCC=C(CCC)[C@@H](NS(=O)(=O)c1cccc(C(F)(F)F)c1)c1ccc(C(=O)OC)cc1
- composite z-score [1]: 1.16
- z-score [2]: 0.0804 (inactive)
- z-score [3]: -0.109 (inactive)
- z-score [4]: -0.182 (inactive)
- z-score [5]: -0.547 (inactive)
- composite z-score [6]: 0.0276
- composite z-score [7]: 1.43
- composite z-score (Torsin-1A (Homo sapiens) [8]): 0.258
- composite z-score (Torsin-1A (Homo sapiens) [9]): -0.223
- composite z-score [10]: 0.116
- z-score [11]: -0.77 (inactive)
- composite z-score [12]: 1.6
- z-score [13]: -0.82 (inactive)
- z-score [14]: -0.868 (inactive)
- z-score [15]: -0.723 (inactive)
- z-score [16]: -1.41 (inactive)
- z-score [17]: 0.213
- z-score [18]: 0.139 (inactive)
- z-score [19]: 0.449 (inactive)
- z-score [20]: 1.87

Compound: CCOC(=O)C1=CCC(c2cccc3ccccc23)N(S(=O)(=O)c2ccc(C)cc2)C1 (stereo not given)
- composite z-score [1]: 0.204
- z-score [2]: -3.85 (inactive)
- z-score [3]: 0.00942 (inactive)
- z-score [4]: -0.826 (inactive)
- z-score [5]: -0.0663 (inactive)
- composite z-score [6]: 1.12
- composite z-score [7]: 0.201
- composite z-score (Torsin-1A (Homo sapiens) [8]): 0.334
- composite z-score (Torsin-1A (Homo sapiens) [9]): 0.216
- composite z-score [10]: -0.717
- z-score [11]: -0.894 (inactive)
- composite z-score [12]: 0.071
- z-score [13]: 1.49 (inactive)
- z-score [14]: 0.902 (inactive)
- z-score [15]: -1.54 (inactive)
- z-score [16]: 0.411 (inactive)
- z-score [17]: -0.415
- z-score [18]: 1.42 (inactive)
- z-score [19]: 1.17 (inactive)
- z-score [20]: 1.49

Compound: COc1ccc(NN2C(C(O)c3cc(OC)c(OC)c(OC)c3)C=CC3C(=O)N(C4CCCCC4)C(=O)C32)cc1 (stereo not given)
- composite z-score [1]: 0.866
- z-score [2]: -1.6 (inactive)
- z-score [3]: -0.272 (inactive)
- z-score [4]: 0.285 (inactive)
- z-score [5]: 0.907 (inactive)
- composite z-score [6]: 1.14
- composite z-score [7]: 0.294
- composite z-score (Torsin-1A (Homo sapiens) [8]): -0.125
- composite z-score (Torsin-1A (Homo sapiens) [9]): 0.236
- composite z-score [10]: 0.377
- z-score [11]: -0.413 (inactive)
- composite z-score [12]: 0.06
- z-score [13]: 11.5 (active)
- z-score [14]: 1.74 (inactive)
- z-score [15]: 0.752 (inactive)
- z-score [16]: 0.558 (inactive)
- z-score [17]: -0.241
- z-score [18]: -1.55 (inactive)
- z-score [19]: -1.85 (inactive)
- z-score [20]: -2.67

Compound: COc1ccc(C(O)C2C=CC3C(=O)N(C)C(=O)C3N2N2CCCCC2)cc1OCc1ccccc1 (stereo not given)
- composite z-score [1]: 0.0847
- z-score [2]: 0.135 (inactive)
- z-score [3]: -0.314 (inactive)
- z-score [4]: 0.433 (inactive)
- z-score [5]: -0.342 (inactive)
- composite z-score [6]: 0.701
- composite z-score [7]: -0.0332
- composite z-score (Torsin-1A (Homo sapiens) [8]): 0.0884
- composite z-score (Torsin-1A (Homo sapiens) [9]): 0.836
- composite z-score [10]: -0.282
- z-score [11]: -1.54 (inactive)
- composite z-score [12]: 0.11
- z-score [13]: 2.29 (inactive)
- z-score [14]: 1.53 (inactive)
- z-score [15]: 0.42 (inactive)
- z-score [16]: 1.27 (inactive)
- z-score [17]: -1.16
- z-score [18]: 0.0637 (inactive)
- z-score [19]: -1.56 (inactive)
- z-score [20]: 1.31

Compound: C#C[C@H](O[Si](C#Cc1ccccc1)(C(C)C)C(C)C)c1ccccc1
- composite z-score [1]: -0.0449
- z-score [2]: -1.33 (inactive)
- z-score [3]: -0.368 (inactive)
- z-score [4]: -0.258 (inactive)
- z-score [5]: 6.27 (inactive)
- composite z-score [6]: -0.636
- composite z-score [7]: -0.242
- composite z-score (Torsin-1A (Homo sapiens) [8]): -0.234
- composite z-score (Torsin-1A (Homo sapiens) [9]): -0.543
- composite z-score [10]: -0.154
- z-score [11]: -0.0719 (inactive)
- composite z-score [12]: 0.22
- z-score [13]: 0.876 (inactive)
- z-score [14]: 0.924 (inactive)
- z-score [15]: -1.54 (inactive)
- z-score [16]: 0.234 (inactive)
- z-score [17]: -0.801
- z-score [18]: 0.146 (inactive)
- z-score [19]: -0.779 (inactive)
- z-score [20]: -2.37

Compound: CN(C)c1ccc(C(O)C2C=CC3C(=O)NC(=O)C3N2Nc2ccc(Cl)cc2Cl)cc1 (stereo not given)
- composite z-score [1]: -0.0936
- z-score [2]: 0.126 (inactive)
- z-score [3]: -1.03 (inactive)
- z-score [4]: 0.629 (inactive)
- z-score [5]: 0.628 (inactive)
- composite z-score [6]: 0.437
- composite z-score [7]: 0.13
- composite z-score (Torsin-1A (Homo sapiens) [8]): -0.0205
- composite z-score (Torsin-1A (Homo sapiens) [9]): 0.776
- composite z-score [10]: -0.214
- z-score [11]: -0.85 (inactive)
- composite z-score [12]: 0.68
- z-score [13]: 3.51 (inactive)
- z-score [14]: 0.567 (inactive)
- z-score [15]: 1.45 (inactive)
- z-score [16]: 1.27 (inactive)
- z-score [17]: -0.645
- z-score [18]: -1.15 (inactive)
- z-score [19]: -4.56 (inactive)
- z-score [20]: -2.72

Compound: CCC1=C2CN(Cc3ccccc3Br)[C@@H]([C@@H](O)Cc3ccccc3)C2C=CCC1 (stereo not given in full)
- composite z-score [1]: 0.0361
- z-score [2]: -5.22 (inactive)
- z-score [3]: -0.709 (inactive)
- z-score [4]: 2.12 (inactive)
- z-score [5]: 4.84 (inactive)
- composite z-score [6]: 0.721
- composite z-score [7]: -0.105
- composite z-score (Torsin-1A (Homo sapiens) [8]): 0.476
- composite z-score (Torsin-1A (Homo sapiens) [9]): 0.212
- composite z-score [10]: 0.675
- z-score [11]: 0.625 (inactive)
- composite z-score [12]: -0.101
- z-score [13]: 4.02 (inactive)
- z-score [14]: -0.96 (inactive)
- z-score [15]: -0.115 (inactive)
- z-score [16]: -1.8 (inactive)
- z-score [17]: 1.56
- z-score [18]: -0.306 (inactive)
- z-score [19]: -4.86 (inactive)
- z-score [20]: -4.65

Compound: COc1ccc([Si](C)(C)[C@@H]2[C@@H](CCO)O[C@]3(C(=O)N(Cc4ccccc4)c4ccccc43)[C@H]2C)cc1
- composite z-score [1]: -0.0721
- z-score [2]: -1.98 (inactive)
- z-score [3]: 0.773 (inactive)
- z-score [4]: 0.0352 (inactive)
- z-score [5]: -0.46 (inactive)
- composite z-score [6]: -0.155
- composite z-score [7]: 1
- composite z-score (Torsin-1A (Homo sapiens) [8]): -0.239
- composite z-score (Torsin-1A (Homo sapiens) [9]): -0.283
- composite z-score [10]: 0.0843
- z-score [11]: 1.25 (inactive)
- composite z-score [12]: -0.0143
- z-score [13]: 1.13 (inactive)
- z-score [14]: 0.81 (inactive)
- z-score [15]: 0.117 (inactive)
- z-score [16]: 0.353 (inactive)
- z-score [17]: 0.779
- z-score [18]: 1.57 (inactive)
- z-score [19]: -0.523 (inactive)
- z-score [20]: 1.84

Compound: CC(C)[C@H]1NC(=O)[C@@]23C(=O)N[C@@H](Cc4ccccc4)C2[C@H](C)[C@@]2(C)O[C@H]2C3/C=C/C/C=C\CNC(=O)[C@H](C)NC1=O (stereo not given in full)
- composite z-score [1]: -0.438
- z-score [2]: -0.131 (inactive)
- z-score [3]: 0.0406 (inactive)
- z-score [4]: 0.306 (inactive)
- z-score [5]: 0.289 (inactive)
- composite z-score [6]: -1.07
- composite z-score [7]: -0.151
- composite z-score (Torsin-1A (Homo sapiens) [8]): -0.96
- composite z-score (Torsin-1A (Homo sapiens) [9]): 0.237
- composite z-score [10]: 0.203
- z-score [11]: -0.629 (inactive)
- composite z-score [12]: -0.381
- z-score [13]: 3.36 (inactive)
- z-score [14]: 0.538 (inactive)
- z-score [15]: 0.386 (inactive)
- z-score [16]: 0.01 (inactive)
- z-score [17]: -0.221
- z-score [18]: 0.813 (inactive)
- z-score [19]: -0.833 (inactive)
- z-score [20]: 0.137
